According to PubChem BioAssay AID1159580 (chemical genetic matrix, 2015):
In all, about 5,500 compounds went through this assay and about 2,000 (36%) were called active. Inconclusive results (about 18%) are left out. No stated cut-off is given here; in the data, active means normalized growth mostly below about 0.91 (no sharp cut-off); inconclusive means no clear call, values can overlap the other calls; inactive means mostly above about 0.92. The list shows a part of the results.

Assay: chemical genetic growth profiling, strain panel (AID 1159580);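 further: tested at 20 µM; growth read once vehicle control cultures reached saturation at 30 °C; 1 = growth at the plate median or of vehicle wells; lower values mean less growth of the strain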
Conditions: S. cerevisiae deletion strains, growth OD

Measured: normalized growth

O=C(O)CSCC(=O)NC1CCN(Cc2ccccc2)CC1
inactive: locus YAL013W, strain DEP1, active compounds read low 1.01 | locus YBR229C, strain ROT2, active compounds read low 1.01 | locus YDL101C, strain DUN1, active compounds read low 0.997 | locus YDR150W, strain NUM1, active compounds read low 1.01 | locus YEL061C, strain CIN8, active compounds read low 1.02 | locus YGR078C, strain PAC10, active compounds read low 1 | locus YHR030C, strain SLT2, active compounds read low 1.08 | locus YHR087W, strain rtc3, active compounds read low 0.994 | locus YJR043C, strain POL32, active compounds read low 1 | locus YJR075W, strain HOC1, active compounds read low 1.01 | locus YLR039C, strain RIC1, active compounds read low 1.02 | locus YLR058C, strain SHM2 (second series), active compounds read low 0.998 | locus YLR085C, strain ARP6, active compounds read low 0.993 | locus YLR262C, strain YPT6, active compounds read low 1.05 | locus YML094W, strain GIM5, active compounds read low 1.02 | locus YMR219W, strain ESC1, active compounds read low 1.01 | locus YMR263W, strain SAP30, active compounds read low 0.998 | locus YNL153C, strain GIM3, active compounds read low 1.01 | locus YNL298W, strain CLA4 (second series), active compounds read low 1.03 | locus YNL322C, strain KRE1, active compounds read low 1.02 | locus YNR030W, strain Alg12, active compounds read low 1.02 | locus YPL055C, strain LGE1, active compounds read low 1.02 | locus YPL241C, strain CIN2, active compounds read low 1.04 | locus YPR135W, strain CTF4, active compounds read low 1
